# Data from publication PMC8384837, “Expanding the binding specificity for RNA recognition by a PUF domain”.
# What was measured:
# Assay in all cases: yeast three-hybrid, YBZ-1, SC-Leu-His + 0.5 mM 3-AT, 4 days
# Settings in all cases: tags: N-Gal4 AD-HA kept; label: inside an RPR1-promoter hybrid RNA with tandem MS2 sites; ssRNA
# PUM1 PUF domain R6-VFR = target: T1, PUM1 PUF domain R6-VFR (Homo sapiens, UniProt Q14671 828-1176, N1043V;Y1044F;Q1047R)
# T1 sequence: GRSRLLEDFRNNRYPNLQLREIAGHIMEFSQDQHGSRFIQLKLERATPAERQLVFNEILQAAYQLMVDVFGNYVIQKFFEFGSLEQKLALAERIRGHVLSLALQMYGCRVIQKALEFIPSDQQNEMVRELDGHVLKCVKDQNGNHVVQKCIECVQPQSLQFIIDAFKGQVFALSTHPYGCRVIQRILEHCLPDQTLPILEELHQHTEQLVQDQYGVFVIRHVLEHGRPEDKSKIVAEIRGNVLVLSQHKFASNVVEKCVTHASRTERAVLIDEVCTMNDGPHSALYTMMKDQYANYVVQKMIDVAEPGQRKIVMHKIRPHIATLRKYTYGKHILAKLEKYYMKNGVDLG
# How it was run: (§1)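 Repeat regions from input (SC-Leu) and selection (SC-Leu-His + 0.5 mM 3-AT) plates were PCR-amplified and Illumina-sequenced after four days of growth. The cells were strain YBZ-1 with a LexA–MS2 coat fusion and a HIS3 reporter, co-expressing Pumilio-1 PUF domain libraries and matching RNA elements from a centromeric plasmid. The interaction score is the log change in variant frequency from input to selection, taken in log2 with a pseudocount of 1 for absent variants.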
# PUM1 PUF domain R7-SRK = PUM1 PUF domain R7-SRK (Homo sapiens, UniProt Q14671 828-1176, N1080R;E1083K)
# How it was run: as §1
# PUM1 PUF domain R5-NPI = PUM1 PUF domain R5-NPI (Homo sapiens, UniProt Q14671 828-1176, C1007N;R1008P;Q1011I)
# How it was run: as §1
# PUM1 PUF domain R3-SQE = PUM1 PUF domain R3-SQE (Homo sapiens, UniProt Q14671 828-1176, C935S;R936Q;Q939E)
# How it was run: as §1
# PUM1 PUF domain R3-SPR = PUM1 PUF domain R3-SPR (Homo sapiens, UniProt Q14671 828-1176, C935S;R936P;Q939R)
# How it was run: as §1
# PUM1 PUF domain R1-KSR = PUM1 PUF domain R1-KSR (Homo sapiens, UniProt Q14671 828-1176, S863K;R864S;Q867R)
# How it was run: as §1
# PUM1 PUF domain R4-PHV = PUM1 PUF domain R4-PHV (Homo sapiens, UniProt Q14671 828-1176, N971P;Q975V)
# How it was run: as §1
# PUM1 PUF domain R3-DYI = PUM1 PUF domain R3-DYI (Homo sapiens, UniProt Q14671 828-1176, C935D;R936Y;Q939I)
# How it was run: as §1
# PUM1 PUF domain R4-VPT = PUM1 PUF domain R4-VPT (Homo sapiens, UniProt Q14671 828-1176, N971V;H972P;Q975T)
# How it was run: as §1
# PUM1 PUF domain R5-SAS = PUM1 PUF domain R5-SAS (Homo sapiens, UniProt Q14671 828-1176, C1007S;R1008A;Q1011S)
# How it was run: as §1
sequence,measurement,setting,value
GGCUAGAACUAGUGGAUCCCCCGGCGCCCGGCGGCUCGAGCCCGGGUAAGUGCAAAUAGUCUGCAUGCCGCCGGGCGCCAUGCCUGCAGGUCGACUCUAGAAAACAUG,binding signal,PUM1 PUF domain R6-VFR,1.27 log2 enrichment (interaction score)
GGCUAGAACUAGUGGAUCCCCCGGCGCCCGGCGGCUCGAGCCCGGGUAAGUCUAAAUAGUCUGCAUGCCGCCGGGCGCCAUGCCUGCAGGUCGACUCUAGAAAACAUG,binding signal,PUM1 PUF domain R7-SRK,4.33 log2 enrichment (interaction score)
GGCUAGAACUAGUGGAUCCCCCGGCGCCCGGCGGCUCGAGCCCGGGUAAGUGUUAAUAGUCUGCAUGCCGCCGGGCGCCAUGCCUGCAGGUCGACUCUAGAAAACAUG,binding signal,PUM1 PUF domain R5-NPI,2.85 log2 enrichment (interaction score)
GGCUAGAACUAGUGGAUCCCCCGGCGCCCGGCGGCUCGAGCCCGGGUAAGUGUAAGUAGUCUGCAUGCCGCCGGGCGCCAUGCCUGCAGGUCGACUCUAGAAAACAUG,binding signal,PUM1 PUF domain R3-SQE,3.11 log2 enrichment (interaction score)
same,binding signal,PUM1 PUF domain R3-SPR,1.77 log2 enrichment (interaction score)
GGCUAGAACUAGUGGAUCCCCCGGCGCCCGGCGGCUCGAGCCCGGGUAAGUGUAAAUCGUCUGCAUGCCGCCGGGCGCCAUGCCUGCAGGUCGACUCUAGAAAACAUG,binding signal,PUM1 PUF domain R1-KSR,5.1 log2 enrichment (interaction score)
GGCUAGAACUAGUGGAUCCCCCGGCGCCCGGCGGCUCGAGCCCGGGUAAGUGUAACUAGUCUGCAUGCCGCCGGGCGCCAUGCCUGCAGGUCGACUCUAGAAAACAUG,binding signal,PUM1 PUF domain R3-SPR,1.77 log2 enrichment (interaction score)
GGCUAGAACUAGUGGAUCCCCCGGCGCCCGGCGGCUCGAGCCCGGGUAAGUGUAAAUAGUCUGCAUGCCGCCGGGCGCCAUGCCUGCAGGUCGACUCUAGAAAACAUG,binding signal,PUM1 PUF domain R6-VFR,4.2 log2 enrichment (interaction score)
same,binding signal,PUM1 PUF domain R4-PHV,4.46 log2 enrichment (interaction score)
same,binding signal,PUM1 PUF domain R3-DYI,5.38 log2 enrichment (interaction score)
same,binding signal,PUM1 PUF domain R3-SPR,0.25 log2 enrichment (interaction score)
GGCUAGAACUAGUGGAUCCCCCGGCGCCCGGCGGCUCGAGCCCGGGUAAGUGUAAUUAGUCUGCAUGCCGCCGGGCGCCAUGCCUGCAGGUCGACUCUAGAAAACAUG,binding signal,PUM1 PUF domain R3-SPR,3.06 log2 enrichment (interaction score)
GGCUAGAACUAGUGGAUCCCCCGGCGCCCGGCGGCUCGAGCCCGGGUAAGUGUAUAUAGUCUGCAUGCCGCCGGGCGCCAUGCCUGCAGGUCGACUCUAGAAAACAUG,binding signal,PUM1 PUF domain R4-VPT,2.12 log2 enrichment (interaction score)
same,binding signal,PUM1 PUF domain R4-PHV,7.14 log2 enrichment (interaction score)
GGCUAGAACUAGUGGAUCCCCCGGCGCCCGGCGGCUCGAGCCCGGGUAAGUGUGAAUAGUCUGCAUGCCGCCGGGCGCCAUGCCUGCAGGUCGACUCUAGAAAACAUG,binding signal,PUM1 PUF domain R5-SAS,5.82 log2 enrichment (interaction score)
GGCUAGAACUAGUGGAUCCCCCGGCGCCCGGCGGCUCGAGCCCGGGUAAGUGUAAAUUGUCUGCAUGCCGCCGGGCGCCAUGCCUGCAGGUCGACUCUAGAAAACAUG,binding signal,PUM1 PUF domain R1-KSR,5.58 log2 enrichment (interaction score)
GGCUAGAACUAGUGGAUCCCCCGGCGCCCGGCGGCUCGAGCCCGGGUAAGUGUACAUAGUCUGCAUGCCGCCGGGCGCCAUGCCUGCAGGUCGACUCUAGAAAACAUG,binding signal,PUM1 PUF domain R4-VPT,0.61 log2 enrichment (interaction score)
same,binding signal,PUM1 PUF domain R4-PHV,4.96 log2 enrichment (interaction score)
